Laboratory results published in the supplement of paper PMC12067093, “Discovery and optimisation of a covalent ligand for TRIM25 and its application to targeted protein ubiquitination” (Chemical Science, 2025).
About 21,000 targets were measured; listed, in parts, are those with the largest changes and a random draw of the rest.

Legend:
Assay in all cases: probe-labelled cysteine peptide fold change vs DMSO (competition) (log2 fold change); higher = less target engagement (more negative = stronger competition)
Conditions in all cases: THP-1, incubation time: 4 h
[1] = molecular target: A6NIZ1_A6NIZ1_118_VKDTDDVPMILVGNKCDLEDERVVGK<|>RAP1B_P61224_118_VKDTDDVPMILVGNKCDLEDERVVGK (UniProt P61224+A6NIZ1)
[2] = molecular target: A6NNZ2_A6NNZ2_303_NMMAACDPR<|>TUBB4A_P04350_303_NMMAACDPR<|>TUBB_P07437_303_NMMAACDPR<|>TUBB4B_P68371_303_NMMAACDPR<|>TUBB3_Q13509_303_NMMAACDPR<|>TUBB2A_Q3ZCM7_303_NMMAACDPR<|>TUBB8_Q9BUF5_303_NMMAACDPR<|>TUBB6_Q9BVA1_303_NMMAACDPR (UniProt Q9BVA1+Q3ZCM7+Q13509+P68371+P07437+P04350+Q9BUF5+A6NNZ2)
[3] = molecular target: ABCC1_P33527_1047_CLHVDLLHSILR (UniProt P33527)
[4] = molecular target: ABCF2_Q9UG63_586_LIQQVAQEIWVCEK (UniProt Q9UG63)
[5] = molecular target: ABHD10_Q9NUJ1_229_EAEHHCLLHSPIPVNCPIR (UniProt Q9NUJ1)
UniProt Q9NUJ1, sequence (Q9NUJ1 whole entry, looked up): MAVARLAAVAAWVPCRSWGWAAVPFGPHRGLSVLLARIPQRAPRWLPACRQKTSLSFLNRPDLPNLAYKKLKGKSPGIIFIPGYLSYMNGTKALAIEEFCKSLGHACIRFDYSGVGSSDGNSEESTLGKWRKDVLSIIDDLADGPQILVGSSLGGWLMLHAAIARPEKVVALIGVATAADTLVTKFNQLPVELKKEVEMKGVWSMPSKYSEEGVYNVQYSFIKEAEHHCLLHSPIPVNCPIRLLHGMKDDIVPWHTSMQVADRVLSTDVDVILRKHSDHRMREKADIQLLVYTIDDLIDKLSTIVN

[6] = molecular target: ABHD15_Q6UXT9_323_EFEEALFCHTK (UniProt Q6UXT9)
ABHD15_Q6UXT9_323_EFEEALFCHTK, sequence (Q6UXT9 whole entry, looked up): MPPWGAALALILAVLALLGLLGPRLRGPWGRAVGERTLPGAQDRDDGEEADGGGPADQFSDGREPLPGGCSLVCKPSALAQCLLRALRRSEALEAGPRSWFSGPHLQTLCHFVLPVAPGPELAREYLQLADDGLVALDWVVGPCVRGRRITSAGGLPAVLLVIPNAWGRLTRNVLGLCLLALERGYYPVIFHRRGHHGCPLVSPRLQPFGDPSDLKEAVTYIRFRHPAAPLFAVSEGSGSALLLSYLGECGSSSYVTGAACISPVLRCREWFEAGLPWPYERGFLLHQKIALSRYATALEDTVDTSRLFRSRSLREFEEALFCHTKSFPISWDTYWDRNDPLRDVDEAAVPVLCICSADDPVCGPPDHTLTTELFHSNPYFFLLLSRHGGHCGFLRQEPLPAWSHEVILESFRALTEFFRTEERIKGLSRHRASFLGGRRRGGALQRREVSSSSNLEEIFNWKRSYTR

[7] = molecular target: ABHD16A_O95870_544_HLHNFEATHCTPLPAQNFQMPWHL (UniProt O95870)
[8] = molecular target: ABHD17B_Q5VST6_250_CQRPVEPLWVEGAGHNDVELYGQYLER (UniProt Q5VST6)
[9] = molecular target: ACAA1_P09110_123_QCSSGLQAVASIAGGIR (UniProt P09110)
[10] = molecular target: ACAA1_P09110_177_ARDCLIPMGITSENVAER (UniProt P09110)
[11] = molecular target: ACAA2_P42765_116_EAEVVLCGGTESMSQAPYCVR (UniProt P42765)
UniProt P42765, sequence (P42765 whole entry, looked up): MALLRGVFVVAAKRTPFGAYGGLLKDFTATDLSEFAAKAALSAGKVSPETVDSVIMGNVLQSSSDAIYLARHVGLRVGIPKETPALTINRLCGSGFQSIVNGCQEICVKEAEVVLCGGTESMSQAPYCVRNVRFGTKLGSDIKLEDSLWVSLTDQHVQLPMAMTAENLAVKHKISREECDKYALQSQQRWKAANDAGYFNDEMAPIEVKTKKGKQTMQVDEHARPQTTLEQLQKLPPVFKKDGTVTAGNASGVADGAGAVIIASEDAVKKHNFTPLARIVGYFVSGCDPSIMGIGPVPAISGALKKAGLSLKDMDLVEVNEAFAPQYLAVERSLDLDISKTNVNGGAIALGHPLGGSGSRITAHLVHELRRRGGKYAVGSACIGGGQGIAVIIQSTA

[12] = molecular target: ACAD9_Q9H845_271_GSNTCEVHFENTK (UniProt Q9H845)
UniProt Q9H845, sequence (Q9H845 whole entry, looked up): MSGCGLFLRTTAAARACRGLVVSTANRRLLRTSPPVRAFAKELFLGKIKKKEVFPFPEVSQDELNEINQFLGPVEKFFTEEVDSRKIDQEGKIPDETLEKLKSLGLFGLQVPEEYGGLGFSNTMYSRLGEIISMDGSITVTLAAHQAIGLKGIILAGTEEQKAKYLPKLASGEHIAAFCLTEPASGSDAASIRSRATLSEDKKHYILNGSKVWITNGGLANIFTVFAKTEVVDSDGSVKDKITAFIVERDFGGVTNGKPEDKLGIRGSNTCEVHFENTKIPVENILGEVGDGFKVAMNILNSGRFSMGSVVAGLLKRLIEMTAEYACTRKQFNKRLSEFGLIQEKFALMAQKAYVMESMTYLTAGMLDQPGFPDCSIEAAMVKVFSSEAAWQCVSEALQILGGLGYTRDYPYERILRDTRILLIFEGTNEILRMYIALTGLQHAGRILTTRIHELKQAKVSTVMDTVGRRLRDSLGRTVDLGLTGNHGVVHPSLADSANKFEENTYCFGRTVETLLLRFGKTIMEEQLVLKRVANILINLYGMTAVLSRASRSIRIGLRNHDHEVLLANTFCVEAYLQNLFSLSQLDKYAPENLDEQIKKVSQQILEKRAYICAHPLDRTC

[13] = molecular target: ACADS_P16219_109_GCASTGVIMSVNNSLYLGPILK (UniProt P16219)
[14] = molecular target: ACADVL_P49748_237_TSAVPSPCGK (UniProt P49748)
ACADVL_P49748_237_TSAVPSPCGK, sequence (P49748 whole entry, looked up): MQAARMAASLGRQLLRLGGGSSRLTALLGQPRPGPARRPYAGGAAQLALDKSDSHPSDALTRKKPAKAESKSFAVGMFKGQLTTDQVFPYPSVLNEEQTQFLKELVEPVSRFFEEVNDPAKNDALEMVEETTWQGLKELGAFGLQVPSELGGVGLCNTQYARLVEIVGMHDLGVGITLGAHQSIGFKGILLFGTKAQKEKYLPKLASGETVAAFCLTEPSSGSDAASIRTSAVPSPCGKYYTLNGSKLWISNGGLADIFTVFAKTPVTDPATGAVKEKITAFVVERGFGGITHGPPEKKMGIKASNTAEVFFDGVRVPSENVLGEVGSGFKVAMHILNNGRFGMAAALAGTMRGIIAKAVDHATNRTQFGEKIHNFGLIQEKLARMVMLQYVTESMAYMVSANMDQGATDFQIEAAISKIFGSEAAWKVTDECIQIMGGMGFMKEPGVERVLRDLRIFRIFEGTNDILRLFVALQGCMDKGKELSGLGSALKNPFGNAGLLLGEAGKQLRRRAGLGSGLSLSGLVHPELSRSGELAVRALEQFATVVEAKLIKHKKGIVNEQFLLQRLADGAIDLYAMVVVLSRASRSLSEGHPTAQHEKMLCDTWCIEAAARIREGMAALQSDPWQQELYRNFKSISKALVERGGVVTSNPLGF

[15] = molecular target: ACADVL_P49748_477_LFVALQGCMDK (UniProt P49748)
ACADVL_P49748_477_LFVALQGCMDK, sequence (P49748 whole entry, looked up): as above

[16] = molecular target: ACADVL_P49748_603_MLCDTWCIEAAAR (UniProt P49748)
UniProt P49748, sequence (P49748 whole entry, looked up): as above

[17] = molecular target: ACAP2_Q15057_329_FCFEVVSPTK (UniProt Q15057)
[18] = molecular target: ACAP2_Q15057_691_GPLHHATVLGHTGQVCLFLK (UniProt Q15057)
[19] = molecular target: ACAT1_P24752_196_IHMGSCAENTAK (UniProt P24752)
UniProt P24752, sequence (P24752 whole entry, looked up): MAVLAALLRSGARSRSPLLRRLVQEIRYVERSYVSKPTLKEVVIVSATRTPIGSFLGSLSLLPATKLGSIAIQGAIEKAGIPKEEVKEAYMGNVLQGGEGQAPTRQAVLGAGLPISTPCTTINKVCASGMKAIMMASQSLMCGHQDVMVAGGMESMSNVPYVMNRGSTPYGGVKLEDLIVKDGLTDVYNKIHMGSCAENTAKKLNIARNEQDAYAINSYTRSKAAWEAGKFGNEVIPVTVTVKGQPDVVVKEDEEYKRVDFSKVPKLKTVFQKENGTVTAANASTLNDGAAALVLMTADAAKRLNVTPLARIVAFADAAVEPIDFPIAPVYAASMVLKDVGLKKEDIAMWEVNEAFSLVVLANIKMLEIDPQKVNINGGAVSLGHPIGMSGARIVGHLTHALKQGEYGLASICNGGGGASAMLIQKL

[20] = molecular target: ACAT1_P24752_413_QGEYGLASICNGGGGASAMLIQK (UniProt P24752)
UniProt P24752, sequence (P24752 whole entry, looked up): as the sequence (P24752 whole entry, looked up) above

[21] = molecular target: ACAT2_Q9BWD1_360_VNIEGGAIALGHPLGASGCR (UniProt Q9BWD1)
[22] = molecular target: ACLY_P53396_633_GVTIIGPATVGGIKPGCFK (UniProt P53396)
UniProt P53396, sequence (P53396 whole entry, looked up): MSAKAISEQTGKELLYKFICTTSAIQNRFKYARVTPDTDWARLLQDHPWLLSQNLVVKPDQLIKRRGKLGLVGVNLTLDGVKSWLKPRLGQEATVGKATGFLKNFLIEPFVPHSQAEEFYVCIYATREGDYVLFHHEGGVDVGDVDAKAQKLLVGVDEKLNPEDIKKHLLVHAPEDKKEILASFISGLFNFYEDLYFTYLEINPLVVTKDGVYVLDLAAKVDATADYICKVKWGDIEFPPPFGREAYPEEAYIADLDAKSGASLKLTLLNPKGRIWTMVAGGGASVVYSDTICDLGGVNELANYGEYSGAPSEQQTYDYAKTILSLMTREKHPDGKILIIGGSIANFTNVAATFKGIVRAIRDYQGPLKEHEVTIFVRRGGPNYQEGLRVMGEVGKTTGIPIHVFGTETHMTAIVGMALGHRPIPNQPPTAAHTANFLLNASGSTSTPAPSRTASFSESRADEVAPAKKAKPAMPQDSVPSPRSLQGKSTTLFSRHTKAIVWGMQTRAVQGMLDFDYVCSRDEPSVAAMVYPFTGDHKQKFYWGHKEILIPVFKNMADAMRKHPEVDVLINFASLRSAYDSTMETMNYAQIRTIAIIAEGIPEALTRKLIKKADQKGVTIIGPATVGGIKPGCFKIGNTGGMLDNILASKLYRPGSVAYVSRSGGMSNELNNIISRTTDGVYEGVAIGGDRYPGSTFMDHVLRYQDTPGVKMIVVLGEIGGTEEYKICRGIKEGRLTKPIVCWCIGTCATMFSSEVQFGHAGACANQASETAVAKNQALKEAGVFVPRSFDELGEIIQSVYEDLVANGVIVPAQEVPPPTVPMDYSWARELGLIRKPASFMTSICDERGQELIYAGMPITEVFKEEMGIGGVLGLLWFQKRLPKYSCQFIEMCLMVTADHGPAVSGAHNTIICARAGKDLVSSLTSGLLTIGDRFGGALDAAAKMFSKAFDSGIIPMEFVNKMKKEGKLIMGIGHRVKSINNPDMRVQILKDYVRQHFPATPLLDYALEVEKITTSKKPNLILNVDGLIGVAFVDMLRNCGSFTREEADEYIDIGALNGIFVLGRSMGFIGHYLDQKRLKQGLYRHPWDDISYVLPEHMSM

[23] = molecular target: ACO2_Q99798_451_DLGGIVLANACGPCIGQWDRK (UniProt Q99798)
UniProt Q99798, sequence (Q99798 whole entry, looked up): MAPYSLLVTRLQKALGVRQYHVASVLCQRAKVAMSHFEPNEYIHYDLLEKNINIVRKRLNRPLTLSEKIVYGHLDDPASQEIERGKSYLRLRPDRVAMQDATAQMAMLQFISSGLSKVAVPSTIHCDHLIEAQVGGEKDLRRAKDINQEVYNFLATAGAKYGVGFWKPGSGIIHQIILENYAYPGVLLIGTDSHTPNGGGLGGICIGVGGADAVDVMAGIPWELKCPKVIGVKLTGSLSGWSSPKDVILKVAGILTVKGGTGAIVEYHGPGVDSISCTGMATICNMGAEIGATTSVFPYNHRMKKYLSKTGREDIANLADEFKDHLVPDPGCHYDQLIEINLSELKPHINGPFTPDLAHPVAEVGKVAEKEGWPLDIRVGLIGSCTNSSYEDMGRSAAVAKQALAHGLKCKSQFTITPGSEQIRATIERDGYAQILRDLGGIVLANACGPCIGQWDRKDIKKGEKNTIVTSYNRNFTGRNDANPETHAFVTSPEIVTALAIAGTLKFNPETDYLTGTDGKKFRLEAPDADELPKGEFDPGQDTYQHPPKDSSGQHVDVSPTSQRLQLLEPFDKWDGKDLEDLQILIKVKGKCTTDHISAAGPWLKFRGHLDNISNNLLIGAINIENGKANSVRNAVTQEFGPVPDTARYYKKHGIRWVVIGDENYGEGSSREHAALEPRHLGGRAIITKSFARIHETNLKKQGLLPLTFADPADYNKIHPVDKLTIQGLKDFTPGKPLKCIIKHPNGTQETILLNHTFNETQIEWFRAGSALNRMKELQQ
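Note: competitive profiling in live THP-1 cells: cysteine peptides tagged with an iodoacetamide desthiobiotin (IA-DTB) probe, intensity after compound treatment relative to DMSO-treated cells.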

Cc1cc(C(=O)N2CCCN(C(=O)CCl)CC2)ccc1-c1ccccc1 [compound 10]
probe-labelled cysteine peptide fold change ([1]; 10 µM): -0.667 | probe-labelled cysteine peptide fold change ([1]; 50 µM): -1.16 | probe-labelled cysteine peptide fold change ([2]; 10 µM): -0.0352 | probe-labelled cysteine peptide fold change ([2]; 50 µM): -0.104 | probe-labelled cysteine peptide fold change ([3]; 10 µM): -0.245 | probe-labelled cysteine peptide fold change ([3]; 50 µM): -0.823 | probe-labelled cysteine peptide fold change ([4]; 10 µM): 0.35 | probe-labelled cysteine peptide fold change ([4]; 50 µM): 0.325 | probe-labelled cysteine peptide fold change ([5]; 10 µM): 0.0491 | probe-labelled cysteine peptide fold change ([5]; 50 µM): 0.0493 | probe-labelled cysteine peptide fold change ([6]; 10 µM): 0.0269 | probe-labelled cysteine peptide fold change ([6]; 50 µM): -0.0455 | probe-labelled cysteine peptide fold change ([7]; 10 µM): -0.497 | probe-labelled cysteine peptide fold change ([7]; 50 µM): -1.15 | probe-labelled cysteine peptide fold change ([8]; 10 µM): 0.198 | probe-labelled cysteine peptide fold change ([8]; 50 µM): 0.147 | probe-labelled cysteine peptide fold change ([9]; 10 µM): -0.136 | probe-labelled cysteine peptide fold change ([9]; 50 µM): -0.197 | probe-labelled cysteine peptide fold change ([10]; 10 µM): -0.114 | probe-labelled cysteine peptide fold change ([10]; 50 µM): 0.0101 | probe-labelled cysteine peptide fold change ([11]; 10 µM): -0.0523 | probe-labelled cysteine peptide fold change ([11]; 50 µM): 0.00696 | probe-labelled cysteine peptide fold change ([12]; 10 µM): 0.0883 | probe-labelled cysteine peptide fold change ([12]; 50 µM): 0.106 | probe-labelled cysteine peptide fold change ([13]; 10 µM): 0.363 | probe-labelled cysteine peptide fold change ([13]; 50 µM): 0.27 | probe-labelled cysteine peptide fold change ([14]; 10 µM): -0.143 | probe-labelled cysteine peptide fold change ([14]; 50 µM): -0.259 | probe-labelled cysteine peptide fold change ([15]; 10 µM): -0.223 | probe-labelled cysteine peptide fold change ([15]; 50 µM): 0.311 | probe-labelled cysteine peptide fold change ([16]; 10 µM): -0.105 | probe-labelled cysteine peptide fold change ([16]; 50 µM): -0.188 | probe-labelled cysteine peptide fold change ([17]; 10 µM): 0.23 | probe-labelled cysteine peptide fold change ([17]; 50 µM): 0.177 | probe-labelled cysteine peptide fold change ([18]; 10 µM): -0.107 | probe-labelled cysteine peptide fold change ([18]; 50 µM): -1.08 | probe-labelled cysteine peptide fold change ([19]; 10 µM): -0.282 | probe-labelled cysteine peptide fold change ([19]; 50 µM): -1.22 | probe-labelled cysteine peptide fold change ([20]; 10 µM): -0.164 | probe-labelled cysteine peptide fold change ([20]; 50 µM): -1.09 | probe-labelled cysteine peptide fold change ([21]; 10 µM): 0.232 | probe-labelled cysteine peptide fold change ([21]; 50 µM): 0.226 | probe-labelled cysteine peptide fold change ([22]; 10 µM): -0.00834 | probe-labelled cysteine peptide fold change ([22]; 50 µM): 0.0362 | probe-labelled cysteine peptide fold change ([23]; 10 µM): -0.125 | probe-labelled cysteine peptide fold change ([23]; 50 µM): -0.398
